For 24 compounds, Potency and outcome results are on record in PubChem BioAssay (Tox21).

Values joined by “and” are separate entries in the source; they are usually repeats but may differ in a detail not shown here. Equal entries are not always repeated. Results filed as inconclusive are left out. Some compounds were tested as several samples or in several runs, with calls that do not always agree. Active and inactive are the calls of the source. Unless noted, calls come from the whole dose curve; as a rule, active = well fitted curve in the direction sought with a large enough effect in the repeat runs; inconclusive = weak or mixed curves; inactive = no such curve, though single readings can be large; an effect the other way counts as inactive or inconclusive.

Experiment [1] is described as follows: qHTS assay for small molecule agonists of the p53 signaling pathway (AID 651631; calls by dose curve; note: nearly all actives have a fitted effect of over 15% in size; note: potency is the fitted concentration of half-maximal effect). The following applies: HCT-116 p53RE-bla reporter, beta-lactamase FRET ratio, 16 h; series mostly up to 73.3 µM. A digest of the protocol:
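Testing took place in human colorectal HCT-116 cells with stable p53RE-driven beta-lactamase. After 16 h of compound exposure at 37 °C, a FRET substrate was added and fluorescence recorded 2 h later.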

Experiment [2] in a line: qHTS assay for small molecule agonists of the p53 signaling pathway - cell viability (AID 651633; calls by dose curve; note: nearly all actives have a fitted effect of over 30% in size; note: potency is the fitted concentration of half-maximal effect). The note with it: p53RE-bla HCT-116 viability, ATP luminescence, 16 h; series mostly up to 83.3 µM. The procedure, abridged:
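p53RE-bla cells, seeded at 4,000 per well and rested 5 h at 37 C/5% CO2, received compounds in DMSO for 16 h at 37 C. CellTiter-Glo was then added, and luminescence was read after 30 min at room temperature to gauge cytotoxicity.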
For orientation: Quantitative high-throughput screening tests each substance at several concentrations.

Experiment [3] in a line: qHTS assay for small molecules that induce genotoxicity in human embryonic kidney cells expressing luciferase-tagged ATAD5 - cell viability (AID 651634; calls by dose curve; note: nearly all actives have a fitted effect of over 25% in size; note: potency is the fitted concentration of half-maximal effect). The note with it: HEK293T ATAD5-luc cells viability, CellTiter-Fluor, 15.5 h; series mostly up to 83.3 µM. A digest of the protocol:
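HEK293T cells carrying luciferase-tagged ATAD5, 2,000 cells/well, exposed to compound for 15.5 hr at 37C. Viability read as live-cell protease activity by CellTiter-Fluor fluorescence after 30 min at 37C.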

Experiment [4] can be described thus: qHTS assay for small molecule disruptors of the mitochondrial membrane potential - cell viability (AID 720634; calls by dose curve; note: nearly all actives have a fitted effect of over 20% in size; note: potency is the fitted concentration of half-maximal effect). The note with it: HepG2 viability, ATP luminescence (CellTiter-Glo), 1 h; series mostly up to 83.2 µM. The procedure, abridged: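 HepG2 cells, 2,000 per well, attached overnight, then treated 1 hr at 37 C, 5% CO2. Viability read as ATP by CellTiter-Glo luminescence after 30 min at room temperature. Read in the same wells as the m-MPI membrane-potential dye assay.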

The nature of experiment [5]: qHTS assay to test for compound auto fluorescence at 590 nm (red) in HepG2 cells (AID 720674). The following applies: HepG2 autofluorescence, red 540/590 nm, 1 h; series mostly up to 91.3 µM. The procedure, abridged: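 Compound auto-fluorescence is scored relative to Rose Bengal sodium, measured at 540/590 nm in live HepG2 cultures after 1 hr compound contact (37 C, 5% CO2).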

Experiment [6] can be described thus: qHTS assay to test for compound auto fluorescence at 535 nm (green) in HepG2 cells (AID 720675). The note with it: green autofluorescence 485/535 nm, 1 h; series mostly up to 91.3 µM.
A short description of experiment [7]: qHTS assay to test for compound auto fluorescence at 460 nm (blue) in HEK293 cells (AID 720678). The following applies: blue autofluorescence 405/460 nm; series mostly up to 91.3 µM. The procedure, abridged:
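Auto fluorescence in the blue band was quantified as triamterene equivalency. HEK293 cells were seeded at 2,000/well, dosed after a 4-5 hr attachment, and kept overnight at 37C before the 405/460 nm reading.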

Experiment [8] is described as follows: qHTS assay to test for compound auto fluorescence at 590 nm (red) in HEK293 cells (AID 720679). The note with it: red autofluorescence 540/590 nm; series mostly up to 91.3 µM. The procedure, abridged:
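Autofluorescence equivalency to Rose Bengal sodium, 540/590nm, in HEK293 cells exposed overnight to 23 nL compound per well.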

Experiment [9] in a line: qHTS assay for small molecule disruptors of the mitochondrial membrane potential (AID 720635). Note: potency is the fitted concentration of half-maximal effect. The following applies: HepG2 mitochondrial membrane potential, Mito-MPS dye ratio; series mostly up to 83.2 µM. The procedure, abridged: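 HepG2 cells (2,000/well) attached overnight at 37C, then took compound for 1 hr at 37C, 5% CO2. Mito-MPS dye was added for 30 min; fluorescence was read at 490/535 nm (monomers) and 540/590 nm (aggregates).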

Experiment [10] is described as follows: qHTS assay for small molecules that induce genotoxicity in human embryonic kidney cells expressing luciferase-tagged ATAD5 (AID 651632). Note: nearly all actives have a fitted effect of over 15% in size. Note: potency is the fitted concentration of half-maximal effect. The note with it: HEK293T ATAD5-luciferase induction, 16 h; series mostly up to 83.3 µM. The procedure, abridged: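 HEK293T cells carrying luciferase-tagged ATAD5 were given compound or DMSO vehicle and incubated 16 hr at 37C, 5% CO2. Luciferase activity was read after 30 min at room temperature with Amplite; a rise signals genotoxic stress.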

As for `C=CC(=O)[O-].C=CC(=O)[O-].[Zn+2]`, the Potency result in experiment [1], in [2], in experiment [3], in experiment [4] and in experiment [7] was “inactive” throughout. For the same compound, the outcome in experiment [5], in experiment [6] and in [8] was inactive.
Consider `O=C=Nc1ccc(Cl)c(Cl)c1`, for which the Potency entry in experiment [1], in [2] and in experiment [7] was “inactive” throughout. The Potency in experiment [9] was 7.57 µM (active). Further, the compound was called inactive in [6] and in experiment [8].
As for `NC1[C@H]2CN(c3nc4c(cc3F)c(=O)c(C(=O)O)cn4-c3ccc(F)cc3F)C[C@@H]12` (stereo not given in full), in experiment [1], the Potency is 29.8 µM (active). Also, the Potency entry in experiment [2], in experiment [4] and in experiment [7] was “inactive” in each case. The compound was called inactive in experiment [6] and in experiment [8].
On to `COc1ccccc1N1CCN(CCCCNC(=O)c2ccc(-c3ccc(C(C)=O)cc3)cc2)CC1`, for which the Potency entry in experiment [1], in experiment [10], in experiment [3], in [4], in [9] and in experiment [7] was “inactive” throughout. The call in experiment [5] and in experiment [8] was inactive.
On to `C=C(C)[C@@H]1CCC2=CCC[C@@H](C)[C@]2(C)C1`, for which the Potency entry in experiment [1], in experiment [10], in [2], in experiment [4] and in experiment [7] was “inactive” throughout. Besides, the call in experiment [5], in [6] and in experiment [8] was inactive.
As to `CCC1CO1` (stereo not given), the Potency result in experiment [1], in experiment [10], in [2], in [4], in experiment [9] and in [7] was “inactive” each time. Moreover, the compound was classed as inactive in [6] and in experiment [8].
On to `CC(=O)Nc1cc(S(=O)(=O)O)cc2cc(S(=O)(=O)O)c(N=Nc3ccccc3)c(O)c12`, for which the Potency result in experiment [1], in experiment [10], in experiment [2] and in [7] was “inactive” in each case. Also, the compound was classed as inactive in experiment [5] and in experiment [8].
Consider `CC=C(Cl)Cl`, for which the Potency result in experiment [1], in [10], in experiment [2], in experiment [4] and in [7] was “inactive” in each case. Also, the result in [5] and in [8] was inactive.
`CCOC(=O)c1ccccc1C(=C1C=C(Br)C(=O)C(Br)=C1)c1cc(Br)c(O)c(Br)c1`: the Potency in experiment [1] is 7.24 µM (active); in experiment [2], 7.24 µM (active); in experiment [9] it was 20.4 µM (active). Moreover, the Potency result in [10], in experiment [4] and in [7] was “inactive” each time. The call in [5], in experiment [6] and in [8] was inactive.
Consider `c1cc(N(CC2CO2)CC2CO2)ccc1Cc1ccc(N(CC2CO2)CC2CO2)cc1` (stereo not given), for which the Potency in experiment [1] is 24.3 µM (active); in experiment [10] it was 15.4 µM (active); in experiment [4] it was 48.6 µM (active); in experiment [9] it was 27.3 µM (active). The Potency entry in experiment [2] and in [7] was “inactive” each time. Also, the outcome in experiment [5], in experiment [6] and in experiment [8] was inactive.
As to `Cc1cccc(N(C)C(=S)Oc2ccc3c(c2)CCC3)c1`, the Potency result in [1], in [10], in [2] and in [4] was “inactive” in each case. The outcome in [5], in experiment [6] and in [8] was inactive.
In the case of `CC(C)C(O)(c1ccc(OC(F)(F)F)cc1)c1cncnc1` (stereo not given), the Potency result in experiment [1], in [2], in experiment [3], in experiment [4] and in experiment [7] was “inactive” in each case. The compound was classed as inactive in experiment [5], in experiment [6] and in [8].
`COc1cc(Nc2c(C#N)cnc3cc(OCCCN4CCN(C)CC4)c(OC)cc23)c(Cl)cc1Cl`: the Potency was 11.9 µM (active) in [1], 26.6 µM (active) in experiment [2] and 0.376 µM (active) in [9]. The Potency result in experiment [10], in experiment [4] and in experiment [7] was “inactive” throughout. In addition, the call in experiment [5], in experiment [6] and in experiment [8] was inactive.
On to `O=C1c2ccccc2C(=O)c2c(O)c(O)cc(O)c21`, for which the Potency result in experiment [1], in experiment [10], in experiment [2], in experiment [4] and in [7] was “inactive” each time. The Potency in experiment [9] was 27.3 µM (active). Moreover, the compound was classed as inactive in experiment [8].
On to `CO/N=C(/C(=O)N[C@@H]1C(=O)N2C(C(=O)O)=C(COC(N)=O)CS[C@H]12)c1ccco1`, for which the Potency entry in experiment [1], in experiment [10], in experiment [2], in experiment [4], in experiment [9] and in experiment [7] was “inactive” in each case. The result in experiment [6] and in experiment [8] was inactive.
Regarding `FC(F)(F)c1ccccc1Cl`, the Potency entry in [1], in experiment [10], in experiment [2], in experiment [4], in [9] and in experiment [7] was “inactive” each time. Besides, the compound was called inactive in experiment [5] and in experiment [8].
Take `c1ccc(C[n+]2cccc3ccccc32)cc1`: the Potency result in experiment [10], in experiment [2], in experiment [3], in experiment [4] and in [7] was “inactive” throughout. Further, the result in experiment [5], in experiment [6] and in experiment [8] was inactive.
On to `C[C@]12CC[C@@H]3c4ccc(O)cc4CC[C@H]3[C@@H]1CC[C@@H]2OC(=O)CCC1CCCC1`, for which the Potency entry in experiment [10], in experiment [2], in [3] and in experiment [7] was “inactive” each time. The Potency entry was “inactive and 61.1 µM (active)” in experiment [4]; 17.2 µM (active) in experiment [9]. The call in [5], in experiment [6] and in experiment [8] was inactive.
As to `COc1ccccc1N1CCN(CC(O)COc2cccc3ccccc23)CC1` (stereo not given), the Potency entry in experiment [10], in experiment [2], in experiment [3], in [4] and in experiment [7] was “inactive” each time. Also, the compound was classed as inactive in experiment [5], in [6] and in experiment [8].
In the case of `Cc1cc(C)c(N)cc1C`, the Potency result in experiment [10], in [2], in experiment [3], in experiment [4], in experiment [9] and in [7] was “inactive” throughout. For the same compound, the result in [5], in experiment [6] and in experiment [8] was inactive.
In the case of `Nc1nnc(-c2ccc([N+](=O)[O-])o2)o1`, the Potency entry in experiment [10], in experiment [2], in experiment [3], in experiment [4] and in experiment [7] was “inactive” each time. In addition, the Potency in [9] was 61.1 µM (active). Also, the compound was classed as inactive in experiment [5] and in experiment [8].
On to `CCc1ccccc1`, for which the Potency result in [10], in experiment [2], in experiment [3], in [4], in experiment [9] and in [7] was “inactive” throughout. Further, the call in [5], in experiment [6] and in [8] was inactive.
Regarding `C[C@H]1c2cccc(O)c2C(O)=C2C(=O)[C@]3(O)C(O)=C(C(N)=O)C(=O)[C@@H](N(C)C)[C@@H]3[C@@H](O)[C@@H]21`, the Potency entry in experiment [10], in experiment [2], in experiment [3], in experiment [4] and in [7] was “inactive” each time. Moreover, the compound was classed as inactive in experiment [5], in experiment [6] and in experiment [8].
Regarding `CC(=O)Oc1ccc([N+](=O)[O-])cc1CCl`, the Potency entry in experiment [10], in [2], in [4] and in experiment [7] was “inactive” each time. Also, the Potency was 30.6 µM (active) in experiment [3] and 54.5 µM (active) in experiment [9]. In addition, the outcome in experiment [5], in experiment [6] and in experiment [8] was inactive.
